About 3,700 (7%) of roughly 53,000 sequences were called active. The full list was thinned out, with actives kept by preference. Unmarked numbers belong to inactive results.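 Rule for the calls: active = gene knockdowns whose robust z-score for IL-1 alpha signal is at least 2 or at most -2, so actives lie on both sides; inactive = the rest.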

A short description of the experiment: Components of the Cytosolic LPS Sensing Pathway: Gene Identification via Genome-wide siRNA Screen.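 Note: robust z of the log signal after scaling to non-targeting control siRNA wells of the plate.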 The conditions noted are these: RAW264.7 macrophages, IL-1a HTRF, actives lie on both sides, screened at 100 nM (by protocol), cells primed 5 h with Pam3CSK4 first. In a few lines:
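Supernatant IL-1a by HTRF from RAW264.7 cells primed with Pam3CSK4 (5 hours) and transfected with LipidA (24 hour) after 48h siRNA knockdown at 100 nM; cell viability checked with CellTiter-Glo.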
With GCACAUAGUGUAUCUAUACTT against Cd86, the z-score was -1.24. As for GGAAGAUAUUGGUAAAAACTT against Uba1y, the figure is 0.584; as for GGGUUUCAAUGGCACAAUUTT against Kif3b, 2.12 (active); as for GGCCUUGAAGCAGAAGUCUTT against Gfra1, -1.21.

As to GGAUGAAAAGAUUGAACUCTT against Gart, the z-score was 3.22 (active). Turning to GGAGCAAAGCUAAAUGUUGTT against Far1, the z-score was -0.476. On to GGAAUUUGGUGCAGUGUCCTT against Utp15, for which the z-score was -1.39. As for GGCCAACUUUUUUCACCCATT against Git1, the figure is -2.19 (active). Turning to GGCCAACAAUAUAAAAGACTT against Pus3, the z-score is -0.641. On to GGUGAAGAUAAGUAUCUGCTT against Mug2, for which the z-score was -0.0586. As for GUAAAAUGUUCACUAAAGCTT against Olfr1248, the figure is -1.14; as for GCUGGUUACUCCCAAGACGTT against Dlgap2, 2.18 (active); as for CCGACCUGAAGACCUUACATT against Tmem18, -0.501. As for GGCUGGUUACCUGCAUAAGTT against Sh3bp2, the figure is 0.225. As for GGCUAUCCAGAGAUACGUGTT against Snrnp25, the figure is -0.571.

On to GCCACGUUCAAACAGUACCTT against Slc1a7, for which the z-score is 3.94 (active). Take GGAGAAGGAGCUGGAAACGTT against Cttn: the z-score was 0.645. As for GCCUUCCUGAAUUUAAAGATT against Myo5b, the figure is 1.33. As for GAUGUACUUGAUAAAGCCUTT against Ugt2b37, the figure is 3.68 (active). As for GGGACUCAGAAUCCACACUTT against Olfr1046, the figure is 1.91; as for GGCUAACUCCUUAAAACCUTT against Aldh18a1, -0.372; as for GGUGGUGGGUCCAAUUUUUTT against Jpt1, 0.411.

On to GGCAAGCUGAAGAUGAACATT against Ntn1, for which the z-score is -1.14. As for CCUUACCAAUGUUCAUUUATT against Skint7, the figure is -0.32; as for GGUAAUAAGUCCCAUUUUCTT against Prpmp5, 0.817; as for GGAUUUGUUUUCACCAAGATT against Dmd, 0.3. In the case of CCAUGUGUCAAACUACCGGTT against Rbmx2, the z-score was 7.02 (active). As for GCUGAUUGAACUGAAUGGATT against Slc22a21, the figure is -1.27; as for GUGGCGAUAUCCAGAGAUGTT against Vmn1r18, 0.261. As for GGAAGAUACUGUGGUUUAUTT against Agbl3, the figure is 2.29 (active); as for GGAAGAAGAUAAAGAGCGGTT against Nrgn, -0.708. Consider GCAAUACUUAUCCAUUGCGTT against Msx3, for which the z-score is -0.42.

On to GGAGUAGGAACAAAAAUUGTT against Polb, for which the z-score was -0.153. As for GGCACAGUUCCUCAGUAUGTT against Hspbap1, the figure is 1.76. As for GGACUGAAGAAGUGUGUGGTT against Scgb3a2, the figure is 1.66; as for CGGCUUACGCAUGUCUAUGTT against Polr2a, -2.01 (active). As for GGGAGAUGUUGUCAGGGUCTT against Rnasel, the figure is -0.476; as for GAGAAACUAUGGCUGAAAATT against Klk1, 0.439; as for CCUCACGGCCUUAUAUCUCTT against Fmod, -1.8.

Take GGAGCUCUCGAAGGAUUGUTT against Eda2r: the z-score is -0.768. As for GGCUUUUCAGCAGGUUUAATT against Ube2g1, the figure is 5.04 (active). GCCAUUAUGACAGAACGCATT against Adra1d: the z-score was -0.606.

On to GAAUAUGUGGCUCUGGGUCTT against G6pc3, for which the z-score is -0.414. As for “GCUCAUCGAGCCUGUACACTT against Med26”, the figure is -0.296. As for GGUUAAAAGAGGUGAUUAGTT against Mtfp1, the figure is 1.9; as for GGCUUCCUAUCUGAUUACUTT against Acsl4, 0.498.

As for GGGAAACAAACAGAAGAACTT against Cfap65, the z-score is -1.2. As for CCAGUCAUUGUGCUUGUUATT against Sox12, the figure is 0.929; as for GGUCCAAGAGAAAUGUGUATT against Hacd4, -2.55 (active); as for GGUUGUUCUUAACAUAACCTT against Ginm1, 0.0306.

In the case of GCAAACGACGAAAGUCCAATT against Usp49, the z-score was -1.63. As for GGGUAUGAUAUGUUAAUGATT against Ndufaf7, the figure is -0.434; as for GCGAUGAUAAGUGCCUGGUTT against Stk31, -1.58.

As to GGCGGAACACAUGACUAGGTT against Ilf3, the z-score is 0.189. As for GGAUAGUCUCCUCAAAGAATT against Trmt10b, the figure is 0.7. As for “GGCCGGUGCCUUUUAUUCUTT against Spib”, the figure is 3.26 (active). As for CGAAGUGACAAUAAAUCAGTT against Snapc5, the figure is -0.0661; as for GGCUGGUGGAUAAUGAUUGTT against Tmem50b, 2.18 (active); as for CGCUUCAUGACUUCUGAAUTT against Ppp1r32, 0.0722. For the sequence GCUCUUCCGCACUUUCAUUTT against H2al1m, the z-score is 1.37. As for GGAGUUUUCUCGAAACUUCTT against Fate1, the figure is 0.993; as for GGAUUUUAAACCUUAAGGUTT against Ssty1, 0.49. As for CGGUAUAGUAGAUACUUAATT against Picalm, the z-score was 2.01 (active).

Take GCCCAUGUAUCCAAAAGAATT against Cnmd: the z-score was -1.59. As for GGAAGAAACUGAGAAACUGTT against Fam205c, the figure is 0.48; as for GGCAUGUAAUUUGAUGAUCTT against Mansc1, -1.48; as for GGCCUGUUGAUUGCAUAUUTT against Sppl2a, -1.01.

Consider GGCAAAAUUAGCAUCAAAGTT against Slc22a3, for which the z-score is 0.577. Consider GGCGCACAAUCAAGAUCUUTT against Col4a4, for which the z-score was 0.385.

For CAUCCCAGAGUGUUGUCUUTT against Olfr1325, the z-score was 1.97. In the case of CCUGGAUGCAUGGUUAUUATT against Cyp2ab1, the z-score was 2.69 (active).

Take GCCAAGUCUGCUUCACGAGTT against Nyap1: the z-score is 1.82. As for GGGAUAACACUCCUGUUUUTT against F630111L10Rik, the figure is -1.06. With GGAUAAAGGAAUCUGAUCUTT against Unc80, the z-score is -2.58 (active). With GGUGUAGAAUAGGACAAAUTT against Ntsr2, the z-score is 0.43. As for GAUAACAAGCAUCUCAUGUTT against Krtap6-5, the figure is -0.411; as for CCACCUCCUCUCGAUACAATT against Zfp36, 0.993; as for GGUUGUUUAUGCUUUCUCUTT against Arhgap32, -0.766. As to GGAAGAUCUCAGUGAGCAUTT against Gpcpd1, the z-score is 0.69. As for “CCAGGAUCAAAGAACUUAUTT against Olfr1424”, the figure is -3.39 (active); as for “GAGAGAGAAUACCACUGUGTT against Gm5431”, -0.244; as for GGACGUGACAGACAUUAUUTT against Htr5b, -2.81 (active). As for GCUUUAAGUACUUUAACGCTT against Ncr1, the figure is 1.04; as for CGCGCAGAUGCACCAGAUUTT against 2610028H24Rik, 1.12. As for GGGAUGCGGAGGUUUAAGATT against Dhx37, the figure is 0.815; as for GGCUUUCGCUAGAAAACUCTT against Sftpc, 0.531. Consider GCUGGGUUAUGAGAUUUCUTT against Tns2, for which the z-score is 2.26 (active). As for GCAUGAGGAAAAAUCUUCATT against Neurod4, the figure is -0.158; as for GGAGAUCCAGUUUUUUAACTT against Ndst1, 0.566. As for GGGUUUCACAGGCAAACAGTT against Suclg1, the figure is -0.904; as for GGGAUGGAAACCCUGGAUCTT against Col3a1, 0.438. As for GGAAGUCAAGCAAAAGUUUTT against Hsd17b7, the figure is -0.516; as for GCUAAUGAAGCAGAGCUGUTT against Olfr1359, 0.388. Consider CCCAUUAAGGUAUAAUAUCTT against Olfr855, for which the z-score was -0.301. As for UCUAUCUCAUUACUAUUGUTT against Olfr190, the figure is 0.649; as for GGAAGUUGGUGAGCUGGUATT against Ccl17, 2.4 (active). As for GGAAAAGGAAUUCUCCAGATT against Atrip, the figure is 0.624; as for GCUAUUGGAGGAAUGUAUCTT against Rasgrp4, -1.51; as for GGUGAAGUUGAAUGGAAGUTT against Crebzf, -0.9. As for GGGUUUGGUCUCAUAUAAATT against Samd7, the figure is -0.618; as for GCAUCUCCUGCCAAAGCAGTT against Ms4a2, -0.381. With GCUGGUUUCAUCCGCCAUATT against Dvl3, the z-score is 1.18. As for GGAUGAUCGCUUUUGCUAUTT against Caly, the figure is 2.02 (active); as for GGAUGUCACUCUUGCAUUGTT against Olfr948, 0.75. As for GCUAACUUGCUCAUGCAAATT against Txlnb, the figure is -0.00758.

For the sequence CCUAUGUCCACCACAAAUGTT against Ifi209, the z-score was -0.14. As for GGAUCACCUAACGUAAUGGTT against Phlda1, the figure is -1.31.

GGUGAUGAAAGGGAAUGGCTT against Rnf25: the z-score was -2.53 (active).
